From ChEMBL document CHEMBL3988442, “University of Dundee, Small-Polar-MMV Screening Library” (2021)
Among all 48,000 compounds or so, about 13,000 (27%) showed an effect of 50% or more. Some of the results follow.

System: Wolbachia pipientis
Assay: Anti-Wolbachia Cell-Based Screen
Type: functional
Design: scale not given: in the data most compounds retested in dose-response had high values
Details: 5 µM

| Structure (SMILES) | Percent Effect [%] |
| --- | --- |
| CCCN(C)CC1CCN(c2ccc(Br)c(C)n2)C1 (configuration not stated) | -15.16 |
| O=C(N[C@@H]1CN(Cc2ccc(F)cc2)C[C@H]1O)c1cscn1 | 113.4 |
| CC(=O)N1CCC2(CCN(Cc3cccc(F)c3)CC2)CC1.O=C(O)C(F)(F)F | 4.828 |
| CN(CC(=O)N1CCCCC1c1nc(C(C)(C)C)cs1)C1CC1 (configuration not stated) | 131.5 |
| CCN1CCN(C)C2(CCN(Cc3ccc(C)o3)CC2)C1=O.O=C(O)C(F)(F)F.O=C(O)C(F)(F)F | -15.65 |
| Cc1cc(-c2nn(C)c(Cl)c2CN2CC[C@H](CO)[C@@H](O)C2)no1 | 35.82 |
| Cc1ncccc1O[C@H]1CCN(C(=O)c2cccs2)CC[C@@H]1O | -0.5375 |
| CC(C)[C@@H]1CN(C(=O)c2ccc3c(c2)CCCO3)C[C@H]1NS(C)(=O)=O | 0.04909 |
| CNc1ccnc(N2C[C@@H](C)[C@](O)(C3CC3)C2)n1 | 0.4082 |
| CCn1c(C)nnc1CN(C)C1CCN(CCS(=O)(=O)CC)C1 (configuration not stated) | 144.9 |
| Cc1cccc(CN2C(=O)CC[C@@H]3[C@H]2CCN3C(=O)c2ccsc2)n1.O=C(O)C(F)(F)F | -10.27 |
| CCOc1ccc2nc(CN3CCC(CN)C3)ccc2c1 (configuration not stated) | 6.34 |
| O=C(O)C(F)(F)F.c1csc(CN2CCCn3cnc(COCC4CC4)c3C2)c1 | -4.67 |
| CCN(CC)C(=O)c1cc(-c2cccc(Cl)c2)no1 | -14.84 |
| CC(C)(C)OCC1CN(Cc2cccs2)S(=O)(=O)c2cnccc2O1 (configuration not stated) | 118.6 |
| N#Cc1ccc(CC(=O)N2CCC(Nc3cccnn3)CC2)cc1 | 101.7 |
| CC1(C)[C@H]2CC=C(CN3CCCn4nc(C(=O)NCCO)cc4C3)[C@@H]1C2 | 10.58 |
| COc1ccc2c(c1)OCC(Cc1cncc(N)c1)C2 (configuration not stated) | -0.2819 |
| CS(=O)(=O)NC(=O)c1cc(Cl)c2c(c1)OCCCO2 | 1.063 |
| CCCc1nc(CNC(=O)Cc2cc(C)no2)cs1 | -3.893 |
| O=C(c1ccc(F)cc1)N(CCCO)S(=O)(=O)c1cccs1 | 17.63 |
| Cc1ncc(S(C)(=O)=O)c(N2Cc3ccccc3C2)n1 | 20.01 |
| Cc1noc(C2CCC3(CCN(C(=O)c4cnn(C)c4)CC3)O2)n1 (configuration not stated) | 95.88 |
| Cc1ccccc1C(C#N)NC(=O)c1cccc2c1OCCO2 (configuration not stated) | 0.1196 |
| COc1ccc(C(=O)Nc2ccccc2C(C)C)c(OC)n1 | 169 |
| CC(C)CC(=O)Nc1cc(C(=O)N(C)C(C)C)ccc1Cl | -13.72 |

| Structure (SMILES) | Percent Effect [%] |
| --- | --- |
| COCC(=O)NC(c1ccc(Cl)cc1)C(F)(F)F (configuration not stated) | 5.635 |
| CC[C@@]1(O)CCN(C(=O)c2cccc3cc(C)oc23)C[C@H]1O | 10.55 |
| CN(C(=O)Nc1ccncc1)C1CCN(c2ccc(Cl)cc2)CC1 | 99.54 |
| CCc1ccc(C(=O)N2CC[C@](C)(O)[C@H](C)C2)[nH]1 | -16.61 |
| COCC1CN(CCOc2ccc(Cl)cc2)Cc2c1cnn2C.O=C(O)C(F)(F)F.O=C(O)C(F)(F)F (configuration not stated) | 128.1 |
| O=C(O)CCC(=O)N1CCC(c2noc3cc(F)ccc23)CC1 | 117.2 |
| O=C(Cc1ccccn1)N1CCC2(CC1)CN(c1ccccn1)CCO2 | 1.035 |
| c1csc(CN2CCc3nc(N4CCOCC4)nc(NC4CC4)c3C2)n1 | -41.6 |
| Cc1cc2c(=O)n3c(nc2s1)CCN(Cc1ccncc1)CC3 | -12.53 |
| CS(=O)(=O)c1nccn1Cc1ccc(OC(F)F)cc1 | -0.8084 |
| CCN(CC)C(=O)CN(C)C(=O)c1cc(-c2cccc(Cl)c2)no1 | -12 |
| CCC1CN(CCNS(C)(=O)=O)c2ccccc2O1 (configuration not stated) | -11.22 |
| O=C(Nc1cc(-c2ccncc2)no1)C1CCC1 | -23.1 |
| O=C(NCc1ccco1)[C@H]1CC[C@@H]2[C@@H](CCN2Cc2cccnc2)O1.O=C(O)C(F)(F)F.O=C(O)C(F)(F)F | -10.47 |
| CC(C)CSc1ccc(-n2cccn2)nn1 | -15.59 |
| COc1coc(C(=O)Nc2nc(-c3ccccn3)cs2)cc1=O | 131 |
| CCCNC(=O)c1cccc2ncccc12 | 14.09 |
| CNC(=O)c1ccc(C2CN(C(=O)c3scnc3C)CCO2)nc1 (configuration not stated) | 111.8 |
| COC(=O)NCC(=O)N(C)CC1Cc2ccccc2CN1C (configuration not stated) | -16.07 |
| CCN1CC2(CC1=O)CN(Cc1ccco1)CCN(C(=O)N(C)C)C2.O=C(O)C(F)(F)F (configuration not stated) | 1.855 |
| CC(C)n1cnnc1CNC(=O)CCCOc1ccccc1F | -11.73 |
| CS(=O)(=O)N1CCC(Oc2ccc(C(=O)NC3CCOC3)cc2Cl)CC1 (configuration not stated) | 6.025 |
| CCN1CCNC(=O)C12CCN(C(=O)Cc1ccsc1)CC2 | 113.3 |
| O=C(NCCN1CCCCC1)C(c1ccccc1)N1CCCC1 (configuration not stated) | 103.1 |
| CC(C)c1ncc(CN2C[C@@H](CN3CCC(O)CC3)[C@@H](CO)C2)cn1 | -17.14 |
| OC[C@H]1CN(Cc2c(Cl)cncc2Cl)C[C@H]1CN1CCCC1 | -2.945 |

| Structure (SMILES) | Percent Effect [%] |
| --- | --- |
| O=C(NC1CC1)C1CCc2nnc(C3CC3)n21 (configuration not stated) | 105.6 |
| O=C(O)C(F)(F)F.O=C(O)C(F)(F)F.O=C(O)C(F)(F)F.c1cc(CN2CCOCC3(CCN(CC4CCOCC4)CC3)C2)ccn1 | -16.5 |
| CC(C)C(=O)NCc1cc(Br)ccc1F | -9.372 |
| CCC(=O)NCc1cc(C2CC2)n(C2CCCC2)n1 | -1.631 |
| COc1ccc(C2CC(=O)c3c(O)cc(O)cc3O2)cc1O (configuration not stated) | -2.499 |
| O=C1NCCCC12CCN(Cc1ccc(SC3CCCCC3)o1)C2 (configuration not stated) | 4.336 |
| CC(OCC1CC1)C(=O)Nc1ccn(Cc2ccccc2)n1 (configuration not stated) | -8.999 |
| CC(C)N1CCC(c2ccnc3c(C(=O)N4CCCC4)ncn23)CC1 | -18.47 |
| CCc1ncc(CN2CCc3nc4sc(C)cc4c(=O)n3CC2)cn1 | 98.79 |
| CN1CCN(C(=O)N2C[C@H]3CC[C@@H]2CN(Cc2ccccc2)C3)CC1 | -20.32 |
| O=C(CSc1nncs1)N1CCN(Cc2ccc(Cl)cc2)CC1 | -10.59 |
| Cc1noc([C@]23COC[C@H]2CN(C(=O)C2CCOCC2)C3)n1 | -8.72 |
| CC(O)CN1CCN(C(=O)CN(C)c2cnccn2)CC1 (configuration not stated) | -17.8 |
| CCC1CCCN(C(=O)Cc2csc(-c3ncccn3)n2)C1 (configuration not stated) | -10.41 |
| CC(=O)c1cccc(C(=O)N2C[C@@H](CN3CCCCCC3)[C@@H](CO)C2)c1 | -7.849 |
| CCn1cnc(NC(=O)N2CCC(c3ccc(Cl)cc3)C2)n1 (configuration not stated) | -2.672 |
| CS(=O)(=O)NCC1CCCN(C(=O)COc2ccc(F)cc2)C1 (configuration not stated) | -1.733 |
| CCc1cc(=O)[nH]c2nnc(SCC(=O)OC)n12 | -19.07 |
| CN(C)C(=O)Cc1nc(CN2CCCC2Cn2cccn2)cs1 (configuration not stated) | -60.87 |
| CC(=O)Nc1nc(C2CCN(C(=O)c3cncs3)CC2)cs1 | 107.2 |
| CC1c2ncc(Cn3cccn3)n2CCN1Cc1ccc(F)cc1.O=C(O)C(F)(F)F (configuration not stated) | 95.73 |
| CC(NCCN1CCN(C(=O)C2CCCC2)CC1)c1nccs1 (configuration not stated) | 4.028 |
| CCS(=O)(=O)N(C)C1CCN(c2cccc(F)c2C(C)=O)CC1 | 1.671 |
| Cc1nc(C(=O)N2CCN(C(=O)C3CCC3)[C@@H]3CS(=O)(=O)C[C@@H]32)cs1 | 7.717 |
| O=C(c1ccnnc1)N1CCC2(CC1)CCN(C(=O)c1cccnc1)C2 | 96.42 |
| O=C(c1cnc(O)cn1)N(Cc1ccsc1)CC1CCCO1 (configuration not stated) | -2.864 |

| Structure (SMILES) | Percent Effect [%] |
| --- | --- |
| Cc1cccc(COC[C@@H]2CC[C@H]3[C@H](CCN3C(=O)CC3CC3)O2)n1.O=C(O)C(F)(F)F | -1.291 |
| Cc1csc(CNC(=O)CCCc2cccs2)n1 | 21.24 |
| Cn1cnc(S(=O)(=O)N2CCO[C@H]3[C@H](OCC4CC4)CC[C@@H]32)c1 | -0.8778 |
| C[C@@H]1CN(Cc2ccc(C(F)(F)F)cc2F)CC[C@]1(C)O | -2.035 |
| O=C(CCc1cc(Br)cs1)NCCCn1ccnc1 | -0.5451 |
| CC(C)NCc1nc(-c2ccc3c(c2)OCO3)c[nH]1.Cl.Cl | 8.786 |
| Cc1cnccc1N1CCN(C[C@]2(O)CCCN3CCCC[C@@H]32)CC1 | -12.63 |
| COC(=O)c1cccn1C1CCN(C(=O)c2ccc(C)cc2O)CC1 | 105.5 |
| Cc1nc2ccc(-n3ncnc3[C@@H]3CCCN3S(C)(=O)=O)cc2s1 | -0.8415 |
| COc1nn(C)cc1C(=O)N1CCC(C)CC1 | 127.9 |
| O=C(C1CCCC1)N1CCCC(c2nc(O)cc(-c3ccncc3)n2)C1 (configuration not stated) | 85.76 |
| O=C(c1ccco1)N1Cc2nccn2CC(Cn2ncccc2=O)C1 (configuration not stated) | 108.6 |
| CC(=O)NC1CCCN(C(=O)NCc2cc[nH]n2)C1 (configuration not stated) | 125.6 |
| Cn1nc(CC(C)(C)C)cc1NC(=O)c1ccc(CNC(N)=O)cc1 | -16.73 |
| Cc1nc(C2CCCN(C(=O)c3sc(C)nc3C)C2)no1 (configuration not stated) | -10.94 |
| Cn1nccc1-c1ncc2c(c1C(=O)O)CCN(Cc1cccnc1)C2.O=C(O)C(F)(F)F.O=C(O)C(F)(F)F | -4.341 |
| COCC(=O)N1CCCC1c1cc(N2CCN(C(C)=O)CC2)cc(C)n1 (configuration not stated) | 110.9 |
| Cc1ccc(NC2CCN(C(=O)Cc3csc(C)n3)CC2)nn1 | 1.97 |
| c1ccc2c(c1)CC(N1CCCN(Cc3cccc4nonc34)CC1)C2 | -60.59 |
| CS(=O)(=O)Nc1ccc([C@H]2OCC(=O)N[C@@H]2CO)cc1 | -3.066 |
| Cc1ncnc2c1CCN(C(=O)c1ccncc1F)CC2.O=C(O)C(F)(F)F | -20.75 |
| CCc1ncc2c(n1)CN(Cc1nc(-c3ccccn3)no1)CC2 | 1.522 |
| c1ccc(OCCNc2ncnc3sc4c(c23)CCNC4)cc1 | 38.96 |
| Cc1nc2c(c(N3CCC(O)(CN4CCCC4)CC3)n1)CCNCC2 | -22.09 |
